Our source for the outcome values is PubChem BioAssay (NCATS).

Calls of active or inactive are those of the source. Calls come from the whole dose curve; as a rule, active = well fitted activation curve with a large enough effect; inconclusive = small, poorly fitted or top-dose-only effect; inactive = flat fitted curve, though single readings scatter.

This experiment can be described thus: Cellular Toxicity (caspase-3) SHSY5Y (AID 657). Conditions: SH-SY5Y caspase-3 activation, DMSO zero, 10 µM staurosporine = 100%; series mostly up to 91.7 µM. From the text: NIH Chemical Genomics Center [NCGC]
NIH Molecular Libraries Screening Centers Network [MLSCN]
National Institutes of Environmental Health Sciences [NIEHS]
National Toxicology Program [NTP]
We have developed a 1536-well cell-based assay for quantitative high throughput screening (qHTS) against a number of cell lines to determine in vitro caspase 3/7 activity of small molecules. This particular assay uses the SH-SY5Y cell line which is derived from human neuroblastoma.
NCGC Assay Protocol Summary:
The Caspase-Glo 3/7 assay (Promega) is a homogeneous method to measure caspase-3 and caspase-7 activities in cultured cells. The quantitation of caspase 3/7 activity is based on the cleavage of a peptide-aminoluciferin substrate. After caspase cleaves the substrate the free aminoluciferin is liberated and serves as the substrate of luciferase, which generates the light. The luminescent signal is proportional to the amount of caspase 3/7 activity present.
Using the Caspase-Glo 3/7 assay, the amount of caspase 3/7 activity was measured in the SH-SY5Y cell line with complete culture medium following compound treatment for 16 hours. The assay was performed in opaque white 1536-well plates. In the screen, staurosporine and doxorubicin were used as positive controls. Library compounds were measured for their ability to cause the activation of caspase 3/7 in the cell line, as reflected by an increase in luminescence signal, in a concentration-dependent manner. Data were normalized to the controls for basal activity (DMSO only) and 100% stimulation (10 uM staurosporine). AC50 values were determined from concentration-response data modeled with the standard Hill equation.
qHTS protocol for caspase 3/7 assay in SH-SY5Y cells
[Step] [Parameter] [Value] [Description]
1. Reagent; 5 uL; 1500 SH-SY5Y cells/well
2. Time; 5 hr; 37 °C incubation
4. Controls; 23 nL; doxorubicin 7 pM to 100 uM & staurosporine 1.4 pM to 20 uM
5. Time; 16 hr; 37 °C incubation
6. Reagent; 5 uL; Caspase-Glo 3/7 reagent
7. Time; 1 hr; Room Temperature
8. Detection; Luminescence; Viewlux plate reader
Keywords: caspase 3/7, apoptosis, SH-SY5Y cell line, luminescence, NTPHTS, NTPHTS_NCGC, NIEHS, EPA, DSSTox, MLSMR, MLSCN, NIH Roadmap, qHTS, NCGC
With `O=C1c2c(O)cccc2Cc2cccc(O)c21`, the compound was called inactive.

Take `CC12CCC(CC1)C(C)(C)O2`: the call was inactive.

`CCCCCCCCCCCCOS(=O)(=O)O`: the compound was called inactive.

On to `[Cl][In]([Cl])[Cl]`, for which the compound was called inactive.

In the case of `Oc1cccc(O)c1`, the result was inactive.

`NCCNCCNCCN`: the compound was called inactive.

As for `C[C@]12C[C@H](O)[C@H]3[C@@H](CCC4=CC(=O)CC[C@@]43C)[C@@H]1CC[C@@H]2C(=O)CO`, the outcome was inactive.

As for `CCCCOC(=O)c1ccc(O)cc1`, the result was inactive.

Regarding `Nc1ccc(S(=O)(=O)Nc2nccs2)cc1`, the result was inactive.

`NC(=O)c1ncn([C@@H]2O[C@H](CO)[C@@H](O)[C@H]2O)n1`: the compound was called inactive.

On to `CC1(C)[C@@H]2CC[C@@]1(C)C(=O)C2`, for which the compound was called inactive.

As to `Cc1cc2nc3c(=O)[nH]c(=O)nc-3n(C[C@H](O)[C@H](O)[C@H](O)CO)c2cc1C`, the call was inactive.

Turning to `Cc1cc(CC(=O)O)n(C)c1C(=O)c1ccc(Cl)cc1`, the compound was classed as inactive.

For the compound `CN(C)CCC=C1c2ccccc2CCc2ccccc21`, the result was inactive.

With `O=C1O[C@H]([C@@H](O)CO)C(O)=C1O`, the call was inactive.

For the compound `COc1ccccc1O`, the compound was called inactive.

For `NCCNCCNCCNCCN`, the result was inactive.

With `NC(=O)N/N=C/c1ccc([N+](=O)[O-])o1`, the compound was classed as inactive.

For `Cc1c(O)cccc1C(=O)N[C@@H](CSc1ccccc1)[C@H](O)CN1C[C@H]2CCCC[C@H]2C[C@H]1C(=O)NC(C)(C)C`, the call was inactive.
